# High-throughput results from PubChem BioAssay.
# Ec RNAP inh – Escherichia coli RNA polymerase inhibition; actives 0.2% (n = 62,000); inhibition, %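 (tested at 10 µM)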; AID 559; E. coli RNA polymerase, fluorescence transcription assay; P0A8V2; in the data active = inhibition above about 20%;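 also: 0% = enzyme without compound and 100% = no enzyme blank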
# Mac1 fbg enh – CD11b/CD18-fibrinogen binding enhancement; activation, % at 10 µM; actives 0.07% (n = 93,000); K562 CD11b/CD18 adhesion to fibrinogen, ATPlite luminescence;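 active = 10 µM primary screen giving 50% or more activity, confirmed by 40% or more on retest at that dose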
# Cav3 T inh – inhibitors of human Cav3.2 T-type calcium channel; O95180; Cav3.2-expressing cells, Fluo-4 calcium fluorescence FDSS; stronger effect = lower value; B-score at 10 µM; actives 4% (n = 100,000);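 active = single-dose well whose peak fluorescence ratio is a statistical outlier from its plate by either plate-standardised score or position-corrected B-score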
# Pyk2 oligo antag – antagonists of human Pyk2 oligomerization | Q14289 | Q293 cells, Pyk2 FERM NanoBiT luminescence; stronger effect = lower value | z-score (the deposit names both 25 µM and 10 µM) | actives 0.83% (n = 99,000);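 active = Z-score of -3 or lower, scaled per plate to the spread of control and sample wells; inactive = z-score above -3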;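 also: negative z-score means lost luminescence so less FERM oligomerization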
# CD11b adhes inh – inhibitors of human CD11b/CD18 binding to fibrinogen; actives 0.54% (n = 93,000); inhibition, % at 10 µM; K562 CD11b/CD18 adhesion to fibrinogen, ATPlite luminescence; Mn2+ added to activate the integrin; P05107+P11215;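 active = primary inhibition of 50% or more at 10 µM, then 40% or more on retest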
# The depositor's hits bear a star; . = no result shown. Most compounds without a hit are left out; they make up all but 4.2% or so of the library.
SMILES,Ec RNAP inh,Mac1 fbg enh,Cav3 T inh,Pyk2 oligo antag,CD11b adhes inh
CCc1ccc(N(C(=O)Cc2cccs2)C(C(=O)NC2CCCCC2)c2cn(C)nc2C)cc1 (configuration not stated),.,.,-1.2,0.75,.
O=C(NCc1ccccc1)c1ccc(S(=O)(=O)N2CCCc3ccccc32)cc1,.,.,-3.48,-1.6,.
CCOC(=O)c1[nH]c(C)c(C(=O)Nc2ccccc2C)c1C,21.3*,-3.5,-0.24,.,22.2
Cc1cc(C)c(S(=O)(=O)N2CCC(C(=O)NCc3ccc(Cl)cc3Cl)CC2)c(C)c1,.,1.2,-4.74*,-1.03,-8.0
Cc1cccc2cc(CN(C(=S)NCC(C)C)C3CCCC3)c(=O)[nH]c12,.,-1.1,.,.,0.5
Cc1nn(-c2ccccc2)c(C)c1/C=N/NC(=O)c1cc(C(C)(C)C)[nH]n1,.,-0.7,-0.224,-1.47,-26.8
CCn1c(SCC(=O)N2CCCc3ccccc32)nc2cccnc21,8.3,2.2,0.387,0.32,-26.9
O=C(CSc1nnc(-c2ccco2)n1Cc1ccccc1)c1ccccc1,8.3,0.5,-3.59,-0.29,3.4
CN(Cc1ccccc1)c1nc(-c2cccc([N+](=O)[O-])c2)nc2ccccc12,.,-2.3,.,.,-10.2
CC1(C)c2[nH]c3ccccc3c2C[C@H]2C(=O)N(Cc3ccc(F)cc3)C(=O)N21,.,.,-0.421,.,.
Cc1cccc(S(=O)(=O)C(C#N)c2nc3ccccc3nc2N2CCOCC2)c1 (configuration not stated),3.0,-0.4,-1.92,-0.64,57.5*
COc1cc(C(=S)N2CCCC2)cc(OC)c1O,.,0.8,0.074,-0.38,-34.6
CCC(C)OC(=O)C1=C(C)NC2=C(C(=O)C(C(=O)OC)C(C)C2)C1c1ccc(N(C)C)cc1 (configuration not stated),2.2,7.4,-2.34,-0.85,-49.6
O=C(Cn1cnc2c(nnn2Cc2ccc(F)cc2)c1=O)NCc1ccco1,-5.4,.,-4.2*,1.11,.
COC(=O)c1sccc1NC(=O)CSc1cc(Cl)ccc1Cl,.,.,.,-0.33,.
COc1ccccc1CN(Cc1nc2ccccc2c(=O)[nH]1)C(=O)Nc1ccc(C)cc1,.,-2.9,-4.31*,-1.88,11.7
O=C(N1CCCC1)C12CCC3CC(CC(C3)C1)C2,.,-0.1,1.12,0.18,-7.0
O=C(Cc1cccc2ccccc12)NNC(=O)Nc1cccc(Cl)c1,.,.,-7.89*,-0.14,.
Cc1cc2nc(CCN(C(=S)NCC(C)C)C3CCCC3)[nH]c2cc1C,.,.,-4.26*,-1.81,.
O=C(Cn1cnc2c(nnn2Cc2ccc(Cl)cc2)c1=O)NCc1ccco1,4.0,.,0.00997,0.7,.
O=C1N[C@@H](Cc2cn(S(=O)(=O)c3ccc([N+](=O)[O-])cc3)c3ccccc23)C(=O)N[C@H]1Cc1ccccc1,.,.,-1.91,.,.
Cc1cc2cc(CN(Cc3ccco3)C(=O)NCc3ccccc3)c(=O)[nH]c2cc1C,7.6,2.5,-7.36*,0.9,-7.7
COc1ccc(-c2nn(C)c3sc(C(=O)NCc4ccco4)cc23)cc1OC,-1.6,40.6,0.055,0.18,-0.1
CSCCC(NC(=O)c1ccc(Cl)cc1)C(=O)NC(C)(C)C (configuration not stated),.,2.5,-1.11,0.33,1.9
CC1CCCC(C)N1C(=O)Nc1cccc(Cl)c1 (configuration not stated),10.2,-1.1,0.168,1.46,-15.4
SMILES,Ec RNAP inh,Mac1 fbg enh,Cav3 T inh,Pyk2 oligo antag,CD11b adhes inh
O=C(NCCc1c[nH]c2ccccc12)c1cccc(S(=O)(=O)Nc2ccccc2Cl)c1,.,-5.4,.,.,55.8*
Cn1c(=O)n(-c2cccc(Cl)c2)c(=O)c2c3c(sc21)COC(C)(C)C3,.,.,1.05,-0.54,.
O=C(c1ccc(Br)o1)N1CCN(c2ccc3nnc(-c4ccccc4)n3n2)CC1,4.9,0.8,3.64*,.,1.6
O=C(Nc1ccc(Cl)cc1C(F)(F)F)c1ccccc1,.,3.8,.,.,0.1
CC(C)OC(=O)c1ccc(NC(=O)Cn2c(-c3nonc3N)nc3ccccc32)cc1,.,.,-0.817,-4.2*,.
CCn1nnnc1SCC(=O)Nc1ccc2c(c1)OCO2,.,.,0.486,0.78,.
O=C(CSCc1cccc(Cl)c1)N1CCN(Cc2ccc3c(c2)OCO3)CC1,.,-0.1,-5.14*,0.21,7.9
C=CCc1ccc(OCCOCCOc2ccccc2[N+](=O)[O-])c(OC)c1,.,.,-4.61*,-0.79,.
COc1cccc(-c2nnc(NC(=O)c3ccc(S(=O)(=O)N4CCOCC4)cc3)o2)c1,-5.3,1.8,-1.41,-1.53,1.1
Cc1c(C#N)c(N=CN(C)C)c(C(=O)c2ccc(Br)cc2)n1-c1ccc(Cl)cc1,.,2.8,-2.44,-0.68,-42.3
CC(=O)C1=C(C)NC(SCC(=O)c2ccc(Cl)cc2)=C(C#N)C1c1ccco1 (configuration not stated),6.5,-5.1,-4.53*,-0.12,5.9
COC(=O)c1ccccc1NC(=O)c1cccc(NC(=O)c2ccc(Br)o2)c1C,4.5,1.3,-5*,0.74,-2.7
COc1cccc(NC(=O)CN2CCN(S(=O)(=O)c3ccc(F)cc3)CC2)c1,.,-1.6,0.0261,1.84,-3.2
COc1ccc(-c2nnc(SCc3nnc(-c4ccc(Cl)cc4)o3)n2-c2ccccc2)cc1,-2.9,-9.2,-8.43*,1.28,94.4
COc1ccc2oc(=Nc3ccccc3)c(-c3nc4ccccc4[nH]3)cc2c1,.,8.5,.,.,15.4
Cc1ccc(-c2nnn(CC(=O)NC3CCN(Cc4ccccc4)CC3)n2)cc1,.,.,-4.83,2.91,.
CCOc1cc(-c2ccc(N)c(OCC)c2)ccc1N,1.1,-3.3,-5.36*,0.62,8.5
Cc1ccc(NC(=O)c2cc(S(=O)(=O)c3ccccc3)ccc2Cl)cc1,.,-1.4,-5.39*,1.38,0.4
COc1cccc2[nH]c3c(N4CCN(Cc5ccc6c(c5)OCO6)CC4)ncnc3c12,1.3,1.5,.,.,8.5
CCCCN(C)S(=O)(=O)c1ccc(C(=O)Nc2nnc(CSC)o2)cc1,6.5,-4.6,-2.52,-0.65,-6.1
COc1ccc(C(c2nnnn2CC2CCCO2)N2CCN(c3cccc(C)c3C)CC2)cc1 (configuration not stated),-1.1,3.4,-3.74*,-2.99,-6.1
O=C(Nc1nc(-c2cccs2)cs1)c1cccc(S(=O)(=O)N2CCCCCC2)c1,0.5,3.8,-2.94,-0.78,18.8
CCCCCn1c(N2CCC(Cc3ccccc3)CC2)nc2c1c(=O)[nH]c(=O)n2C,7.3,.,-4.8*,.,.
CC(C)c1ccc(-c2nc(N3CCCC3)nc3n[nH]c(N)c23)cc1,5.7,-6.2,-0.147,-0.93,-11.7
Cc1cccc(CC(Cc2nc3ccccc3[nH]2)c2nc3ccccc3[nH]2)c1 (configuration not stated),.,0.3,-7.09*,-2.91,-2.5
